Data published in PubChem BioAssay AID2284071 (EPA ToxCast).
Inconclusive results are not listed. Activity calls are given as the source filed them. Rule for the calls: active = hit-call score of the fitted dose curve at least 0.9, where 1 is the maximum; inactive = score below 0.9.

Biological target: Tyrosine-protein kinase ABL1 (Homo sapiens) (UniProt P00519)
Assay: ERF_FR_ENZ_hABL1: Eurofins (ERF) Enzymatic Radiometric [Km ATP] KinaseProfiler LeadHunter Assay for human ABL1 Thymidine Kinase
Experimental: ERF_FR_ENZ_hABL1 is a biochemical, single-readout assay that uses extracted gene-proteins in a cell-free assay. Measurements were taken 0.5 hour after chemical dosing in a 96-well plate. See Abl Human TK Kinase Enzymatic LANCE Assay [Km ATP], Cerep.ERF_FR_ENZ_hABL1 is an assay component calculated from the ERF_FR_ENZ_hABL1 assay. It is designed to measure enzyme activity using a type of enzyme reporter as detected by fluorescence intensity with LANCE technology.Data from the assay component ERF_FR_ENZ_hABL1 was analyzed at the assay endpoint, ERF_FR_ENZ_hABL1, in the positive analysis fitting direction relative to DMSO as the negative control and baseline of activity. Using a type of enzyme reporter, loss-of-signal activity can be used to understand changes in enzymatic activity as they relate to gene ABL1. To generalize the intended target to other relatable targets, this assay endpoint is annotated to the kinase intended target family, where the subfamily is serine/threonine kinase.
ABL (h) is incubated with 8 mM MOPS pH 7.0, 0.2 mM EDTA, 50 uM […], 10 mM Mg Acetate and [g- 33P]- ATP (specific activity and concentration as required). The reaction is initiated by the addition of the Mg/ATP mix. After incubation for 40 minutes at room temperature, the reaction is stopped by the addition of phosphoric acid to a concentration of 0.5%. An aliquot of the reaction is then spotted onto a filter and washed four times for 4 minutes in 0.425% phosphoric acid and once in methanol prior to drying and scintillation counting. Compound should be supplied in 100%DMSO .We require a stock solution at a concentration of at least 50x higher than the Final Assay Concentration of your cpd. A 10mM stock is also acceptable. When ordering fewer than 60 kinase assays,we need 120uL of 50x concentrated stock. For more than 60 assays, we need 420uL of 50xcc stock. Please apply the conversion if you provide 10mM stock solution or compounds in powder form (pre-weighed is required) From 50 cpds supplied as solids, the TAT will be extended.

Tyrosine-protein kinase ABL1 (Homo sapiens), sequence (P00519 whole entry, looked up): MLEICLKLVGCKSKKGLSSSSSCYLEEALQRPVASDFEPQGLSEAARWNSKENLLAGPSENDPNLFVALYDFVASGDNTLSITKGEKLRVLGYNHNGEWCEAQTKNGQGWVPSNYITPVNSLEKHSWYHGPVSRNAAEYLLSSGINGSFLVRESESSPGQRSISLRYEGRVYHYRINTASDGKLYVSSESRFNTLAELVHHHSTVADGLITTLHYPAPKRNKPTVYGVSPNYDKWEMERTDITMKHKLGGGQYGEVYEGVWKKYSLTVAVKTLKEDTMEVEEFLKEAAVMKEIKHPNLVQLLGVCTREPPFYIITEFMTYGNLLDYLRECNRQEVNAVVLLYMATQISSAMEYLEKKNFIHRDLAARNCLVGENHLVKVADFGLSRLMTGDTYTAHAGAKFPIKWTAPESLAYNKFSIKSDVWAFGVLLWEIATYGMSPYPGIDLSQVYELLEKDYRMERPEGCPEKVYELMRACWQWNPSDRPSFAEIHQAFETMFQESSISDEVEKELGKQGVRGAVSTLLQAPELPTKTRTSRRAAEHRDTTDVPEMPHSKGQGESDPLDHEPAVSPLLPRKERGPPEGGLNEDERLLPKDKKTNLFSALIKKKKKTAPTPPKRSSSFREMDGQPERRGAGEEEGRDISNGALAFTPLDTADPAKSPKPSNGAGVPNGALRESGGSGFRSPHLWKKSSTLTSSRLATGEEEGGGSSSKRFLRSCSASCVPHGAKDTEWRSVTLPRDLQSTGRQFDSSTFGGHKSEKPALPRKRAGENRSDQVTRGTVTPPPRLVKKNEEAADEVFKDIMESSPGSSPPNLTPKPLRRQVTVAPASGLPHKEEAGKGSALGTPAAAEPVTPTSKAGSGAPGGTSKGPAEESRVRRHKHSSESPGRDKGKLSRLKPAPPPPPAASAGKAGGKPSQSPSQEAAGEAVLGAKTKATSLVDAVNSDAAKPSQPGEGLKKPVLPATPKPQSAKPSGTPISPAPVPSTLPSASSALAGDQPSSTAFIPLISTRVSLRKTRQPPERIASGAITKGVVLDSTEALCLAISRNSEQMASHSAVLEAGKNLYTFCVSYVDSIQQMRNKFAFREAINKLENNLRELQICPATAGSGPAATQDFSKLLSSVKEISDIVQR

| SMILES | AC50 | outcome |
| --- | --- | --- |
| COc1cc(/C=C/C(=O)CC(=O)/C=C/c2ccc(O)c(OC)c2)ccc1O | 1370 nM (active) |  |
| COc1cc(CCC(=O)CC(=O)CCc2ccc(O)c(OC)c2)ccc1O |  | inactive |
| O=C(/C=C/c1ccc(O)cc1)CC(=O)/C=C/c1ccc(O)cc1 | 843 nM (active) |  |
